Only some compounds are listed: those with a hit (about 2.2% of all), similar ones and a draw of the others.
TDP43 rescue: qHTS of TDP-43 Inhibitors; Potency, µM (series often up to 46.1 µM), actives largely listed as activators; 410,000 tested, 1.8% active; TDP-43 expressing yeast growth rescue, BacTiter-Glo, 24 h; AID 652104, 2013; further: nearly all actives have a fitted effect of over 50% in size
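Galactose-induced TDP-43 yeast, OD600=0.02, compound pinned; 24 hr, 30 deg C; BacTiter-Glo luminescence for growth. Inhibitors of TDP-43 toxicity read as activators.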
aSyn yeast inh: qHTS of alpha-syn Inhibitors. AID 652106, 2013. Yeast expressing alpha-synuclein, growth rescue, BacTiter-Glo, 24 h. Potency, µM (highest dose often 46.1 µM), hits mostly activators. 370,000 tested, 0.14% active; further: nearly all actives have a fitted effect of over 65% in size
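Readout is rescue of growth in alpha-synuclein-expressing yeast, so inhibitors of toxicity appear as activators. Growth after 24 hr at 30 deg C in galactose medium is quantified by luminescence.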
Mito fusion yeast: qHTS Assay for Small Molecule Inhibitors of Mitochondrial Division or Activators of Mitochondrial Fusion; S. cerevisiae fusion-defective mutant growth rescue, CellTiterGlo 48 h; 320,000 tested, 0.23% active; AID 485298, 2010; Potency, µM (highest dose often 46.1 µM), hits mostly activators; further: nearly all actives have a fitted effect of over 45% in size
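S. cerevisiae fusion-defective temperature-sensitive mutants (e.g. fzo1-1, mgm1-5) grown 48 h at 37C in YPEG (ethanol/glycerol non-fermentable) medium with 23 nl compound per well; growth rescue read as CellTiterGlo luminescence.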
FUS yeast rescue: qHTS for Suppressors of FUS Proteinopathy: Primary screen using FUS-linked yeast assay; S. cerevisiae FUS-expressing, growth rescue, OD600, 24 h; Potency, µM (top dose mostly 76.6 µM), usual class: activators; 390,000 tested, 0.24% active; further: nearly all actives have a fitted effect of over 55% in size
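Quantitative HTS measuring growth restoration of FUS-toxic yeast. Galactose-induced cells (OD 0.005) were exposed 24hr at 30C to compounds at several concentrations, then absorbance at 600 nm was recorded.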
Abeta rescue: qHTS for compounds that reverse cellular toxicity of Amyloid beta (A-beta) peptide in yeast: Primary Screen | 410,000 tested, 0.063% active | yeast expressing A-beta42, growth rescue, OD600, 48 h; response scale: 0% DMSO, 100% iron-clioquinol control | AID 1347071, 2019 | Potency, µM (titrated, usually from 46.1 µM), actives largely listed as activators; further: nearly all actives have a fitted effect of over 55% in size
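Growth rescue measured by 600 nm absorbance after 48 h yeast culture at 30 C with compound. Values normalized between DMSO and an equimolar ferric chloride plus clioquinol control.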
Numbers stand for hits; - = inactive; ? = inconclusive; . = not tested or not shown; [ ] = dose if it differs, or a comment. The call rests on the fitted dose curve; in most records, active means well fitted curve in the direction sought with a large enough effect; inconclusive means small, poorly fitted or top-dose-only effect, or another doubt; inactive means no such curve, though single readings can be large; an effect the other way counts as inactive or inconclusive.

SMILES	TDP43 rescue	aSyn yeast inh	Mito fusion yeast	FUS yeast rescue	Abeta rescue
Cn1c(=O)c2c(nc(CN3CCc4ccccc4C3)n2Cc2cccc(Cl)c2)n(C)c1=O	20µM	-	-	?	-
Cc1ccc(-c2csc3ncnc(N4CCN(S(=O)(=O)c5ccc(C#N)cc5)CC4)c23)cc1	?	-	.	-	-
CC(C)Oc1ccc(CNC(=O)c2ccccc2NC(=O)c2nsc3ccccc23)cc1	-	.	.	-	-
CCc1ccccc1Nc1nc2ccccc2n2cnnc12	12.6µM	.	.	-	-
COc1cc(C(O)c2nc(-c3ccc(C)c(C)c3)cs2)ccc1F (stereo not given)	35µM	?	.	-	-
CC(=O)c1c(O)c2ccccc2n(C)c1=O	-	-	-	-	-
CC(=O)c1cccc(Nc2nc(-c3sc(C)nc3C)cs2)c1	11.2µM	-	-	-	-
CCc1ccccc1NC(=O)CSc1ncc(S(=O)(=O)c2ccccc2)c(=O)[nH]1	-	3.98µM	.	-	-
COc1ccc(CNC(=O)c2cnn(-c3ccc(OC)cc3)c2C2CCN(C(=O)OC(C)(C)C)CC2)cc1	-	.	.	?	-
CCC(C)c1ccccc1OCCn1c(CCNC(=O)C2CCCCC2)nc2ccccc21 (stereo not given)	.	-	.	.	.
CC(=O)Nc1nc2c(s1)CCc1ccccc1-2	-	-	-	-	.
CC1(C)Cc2c(sc3nnn(Cc4ccc(Cl)cc4)c(=O)c23)CO1	12.6µM	-	-	.	-
Oc1ccccc1N1CCN(c2ncnc3scc(-c4ccccc4)c23)CC1	18µM	-	-	?	-
O=C(NC(=S)NNC(=O)c1ccco1)c1ccc(Br)cc1	3.5µM	?	-	-	-
Cc1ccc(NC(=O)COc2ccccc2C#N)cc1S(=O)(=O)N1CCCCCC1	28µM	-[1.84 µM]	-	-	-
Cc1ccc(N(CC(=O)Nc2ccc(Br)c(C)c2)S(=O)(=O)c2cccs2)cc1	-	.	.	-	-
CCN(CC)CCNC(=O)c1ccc2c(c1)NC(=O)C(CS(=O)(=O)Cc1ccc(F)cc1Cl)N2 (stereo not given)	-	.	-	?	-
CCc1c(-c2ccccc2)nc2ccccc2c1C(=O)NCCc1ccccc1	-	.	.	-	-
O=C(Nc1cccc2ccccc12)/C(Cl)=C/c1ccccc1	15.8µM	-	?	-	-
O=C(C[n+]1cccc(Br)c1)c1ccc2ccccc2c1	.	-	.	.	.
O=C(/C=C/c1ccco1)NC(=S)NNC(=O)c1ccco1	?	11µM	-	-	?
c1ccc(Sc2ncnc3c2oc2ccccc23)cc1	13µM	-	-	-	-
Cc1ccccc1Cn1ccc(-c2ccc3c(c2)OCO3)n1	17.8µM	-	-	-	-
COC(=O)NC(=S)Nc1ccc(Oc2ccc(Cl)cc2Cl)c(Cl)c1	18µM	-	-	-	-
c1ccc(Cc2ccc(OCCn3cncn3)cc2)cc1	?	-	-	-	-
SMILES	TDP43 rescue	aSyn yeast inh	Mito fusion yeast	FUS yeast rescue	Abeta rescue
O=C(Nc1ccc(F)c(Cl)c1)C1CCCC1	-	-	.	-	-
CC(C)C[C@@H](CN1CCC[C@@H]1CN1C(=S)NC[C@@H]1Cc1ccc(O)cc1)N1C[C@H](Cc2ccc(O)cc2)N(CCc2ccccc2)C1=S	-	-	.	35.5µM	-
Cc1ccc(NC(=O)COc2ccccc2)cc1S(=O)(=O)N1CCCCCC1	-	-	-	-	-
CCc1ccccc1N1CSC2=C(C#N)C(c3cc(OC)c(OC)cc3OC)CC(=O)N2C1 (stereo not given)	0.0316µM	-	-	?	-
Cc1ccc(Cl)cc1NC(=O)Cn1c(=O)oc2cc(S(=O)(=O)N3CCCC3)ccc21	-	.	.	-	-
N/C(Cc1ccc([N+](=O)[O-])cc1)=N\OC(=O)c1ccc2ccccc2c1	11.2µM	-	-	-	-
Cc1ccc(C)n1-c1ccc(C(=O)N2CCOCC2)cc1	-	-	-	35µM	-
CC(C)(C)c1ccc(-c2nc(SCC(=O)Nc3ccc(Cl)cc3)[nH]c(=O)c2C#N)cc1	-	-	.	-	-
Cc1onc(-c2ccccc2)c1C(=O)N/N=C/C(Br)=C/c1ccccc1	18µM	?	?	.	-
Fc1ccc(CNC(=S)NCc2ccccc2)cc1	?	-	-	-	?
CC(C)c1ccc(NC(=O)O[C@@H]2CC[C@@]34CCCN3C(=O)CCC[C@H]4C2)cc1	.	.	.	-	.

High-throughput results: PubChem BioAssay, National Center for Advancing Translational Sciences (NCATS)
